Source: ChEMBL document CHEMBL1961873, “Compounds: GSK PKIS; Assays: Nanosyn kinase panel” (2012)

Assays:
[1] = biological target: Serine/threonine-protein kinase MRCK alpha (Homo sapiens) (UniProt Q5VT25); details: at 0.1 µM
[2] = biological target: Serine/threonine-protein kinase MRCK alpha (Homo sapiens) (UniProt Q5VT25); details: at 1 µM
[3] = biological target: Serine/threonine-protein kinase MRCK beta (Homo sapiens) (UniProt Q9Y5S2); details: at 0.1 µM
[4] = biological target: Serine/threonine-protein kinase MRCK beta (Homo sapiens) (UniProt Q9Y5S2); details: at 1 µM
[5] = biological target: Ribosomal protein S6 kinase alpha-5 (Homo sapiens) (UniProt O75582); details: at 0.1 µM
[6] = biological target: Ribosomal protein S6 kinase alpha-5 (Homo sapiens) (UniProt O75582); details: at 1 µM
[7] = biological target: Ribosomal protein S6 kinase alpha-4 (Homo sapiens) (UniProt O75676); details: at 0.1 µM
[8] = biological target: Ribosomal protein S6 kinase alpha-4 (Homo sapiens) (UniProt O75676); details: at 1 µM
[9] = biological target: Ribosomal protein S6 kinase beta-1 (Homo sapiens) (UniProt P23443); details: at 0.1 µM
Chain of Ribosomal protein S6 kinase beta-1 (Homo sapiens) (P23443 whole entry, looked up): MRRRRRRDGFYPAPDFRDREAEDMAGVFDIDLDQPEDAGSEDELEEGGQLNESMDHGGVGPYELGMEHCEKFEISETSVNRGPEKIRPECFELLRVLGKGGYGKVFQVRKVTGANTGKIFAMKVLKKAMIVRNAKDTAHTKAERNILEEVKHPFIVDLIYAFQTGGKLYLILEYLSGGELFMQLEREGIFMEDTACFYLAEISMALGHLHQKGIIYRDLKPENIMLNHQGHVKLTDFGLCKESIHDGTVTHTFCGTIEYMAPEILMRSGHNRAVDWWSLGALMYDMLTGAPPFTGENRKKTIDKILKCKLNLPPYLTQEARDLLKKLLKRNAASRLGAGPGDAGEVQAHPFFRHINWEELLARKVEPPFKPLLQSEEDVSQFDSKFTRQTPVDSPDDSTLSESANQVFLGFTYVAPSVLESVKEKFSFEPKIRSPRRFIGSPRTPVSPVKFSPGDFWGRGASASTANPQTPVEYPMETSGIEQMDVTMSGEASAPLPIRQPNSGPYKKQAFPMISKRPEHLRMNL

[10] = biological target: Ribosomal protein S6 kinase beta-1 (Homo sapiens) (UniProt P23443); details: at 1 µM
[11] = biological target: T1, 3-phosphoinositide-dependent protein kinase 1 (Homo sapiens) (UniProt O15530); details: at 0.1 µM;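 also: values are mean inhibition of PDK1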
T1 sequence (whole entry): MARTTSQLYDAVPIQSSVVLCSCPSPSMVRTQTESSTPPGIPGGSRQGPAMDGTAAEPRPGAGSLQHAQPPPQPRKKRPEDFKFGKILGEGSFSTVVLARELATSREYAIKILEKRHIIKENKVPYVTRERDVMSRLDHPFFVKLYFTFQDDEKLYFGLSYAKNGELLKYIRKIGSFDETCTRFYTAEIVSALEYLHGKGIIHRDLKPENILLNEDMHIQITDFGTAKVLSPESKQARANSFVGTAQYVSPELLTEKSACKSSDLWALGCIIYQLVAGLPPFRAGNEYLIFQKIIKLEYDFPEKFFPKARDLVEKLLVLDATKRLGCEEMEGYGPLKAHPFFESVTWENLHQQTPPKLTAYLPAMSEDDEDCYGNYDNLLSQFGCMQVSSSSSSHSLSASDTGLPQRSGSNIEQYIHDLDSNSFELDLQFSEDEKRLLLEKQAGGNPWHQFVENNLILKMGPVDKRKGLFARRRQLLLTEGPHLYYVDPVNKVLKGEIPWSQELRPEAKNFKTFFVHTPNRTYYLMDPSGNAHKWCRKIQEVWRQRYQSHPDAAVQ

[12] = biological target: cAMP-dependent protein kinase catalytic subunit alpha (Homo sapiens) (UniProt P17612); details: at 0.1 µM
[13] = biological target: cAMP-dependent protein kinase catalytic subunit alpha (Homo sapiens) (UniProt P17612); details: at 1 µM
[14] = biological target: Protein kinase C alpha type (Homo sapiens) (UniProt P17252); details: at 0.1 µM
[15] = biological target: Protein kinase C alpha type (Homo sapiens) (UniProt P17252); details: at 1 µM
[16] = biological target: Protein kinase C beta type (Homo sapiens) (UniProt P05771); details: at 0.1 µM
Chain of Protein kinase C beta type (Homo sapiens) (P05771 2-671 limits assumed): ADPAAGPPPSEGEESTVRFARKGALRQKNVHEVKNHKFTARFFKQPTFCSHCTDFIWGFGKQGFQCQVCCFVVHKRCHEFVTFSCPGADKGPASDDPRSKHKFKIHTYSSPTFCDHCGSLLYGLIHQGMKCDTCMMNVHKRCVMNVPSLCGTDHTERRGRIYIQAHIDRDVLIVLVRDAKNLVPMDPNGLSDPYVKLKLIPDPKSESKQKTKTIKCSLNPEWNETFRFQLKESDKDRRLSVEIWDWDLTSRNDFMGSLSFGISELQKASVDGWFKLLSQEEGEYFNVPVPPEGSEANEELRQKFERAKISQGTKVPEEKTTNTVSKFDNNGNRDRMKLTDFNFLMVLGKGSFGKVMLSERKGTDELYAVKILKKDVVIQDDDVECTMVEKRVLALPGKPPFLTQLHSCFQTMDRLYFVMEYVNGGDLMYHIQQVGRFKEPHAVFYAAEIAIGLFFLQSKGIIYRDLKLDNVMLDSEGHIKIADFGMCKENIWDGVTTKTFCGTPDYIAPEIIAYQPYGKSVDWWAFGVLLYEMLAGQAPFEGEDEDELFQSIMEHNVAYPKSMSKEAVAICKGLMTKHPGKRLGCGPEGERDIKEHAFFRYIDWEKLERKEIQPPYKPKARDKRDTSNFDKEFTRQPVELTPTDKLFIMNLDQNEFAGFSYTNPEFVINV

[17] = biological target: Protein kinase C beta type (Homo sapiens) (UniProt P05771); details: at 1 µM
[18] = biological target: Protein kinase C eta type (Homo sapiens) (UniProt P24723); details: at 0.1 µM
Chain of Protein kinase C eta type (Homo sapiens) (P24723 whole entry): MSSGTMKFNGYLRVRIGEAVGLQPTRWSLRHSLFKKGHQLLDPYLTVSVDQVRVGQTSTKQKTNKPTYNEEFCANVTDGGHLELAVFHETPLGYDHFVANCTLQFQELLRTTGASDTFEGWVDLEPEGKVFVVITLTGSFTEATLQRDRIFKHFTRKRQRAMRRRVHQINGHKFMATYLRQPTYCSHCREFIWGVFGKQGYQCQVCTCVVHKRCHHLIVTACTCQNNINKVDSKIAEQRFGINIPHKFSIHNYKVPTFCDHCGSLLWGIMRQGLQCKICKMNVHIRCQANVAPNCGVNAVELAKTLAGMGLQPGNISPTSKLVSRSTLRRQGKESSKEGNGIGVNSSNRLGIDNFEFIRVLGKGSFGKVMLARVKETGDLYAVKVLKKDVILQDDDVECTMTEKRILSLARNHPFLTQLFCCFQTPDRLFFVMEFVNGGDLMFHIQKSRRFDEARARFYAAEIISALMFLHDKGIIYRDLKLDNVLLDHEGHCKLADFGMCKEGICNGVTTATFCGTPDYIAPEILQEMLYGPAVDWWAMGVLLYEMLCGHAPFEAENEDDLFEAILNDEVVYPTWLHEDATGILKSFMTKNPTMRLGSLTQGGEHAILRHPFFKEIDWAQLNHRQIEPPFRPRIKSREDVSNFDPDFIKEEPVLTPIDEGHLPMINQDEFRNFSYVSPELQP

[19] = biological target: Protein kinase C eta type (Homo sapiens) (UniProt P24723); details: at 1 µM
[20] = biological target: Protein kinase C gamma type (Homo sapiens) (UniProt P05129); details: at 0.1 µM;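 also: values are mean percent inhibition of PKC gamma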

Chain of Serine/threonine-protein kinase MRCK alpha (Homo sapiens) (Q5VT25 whole entry): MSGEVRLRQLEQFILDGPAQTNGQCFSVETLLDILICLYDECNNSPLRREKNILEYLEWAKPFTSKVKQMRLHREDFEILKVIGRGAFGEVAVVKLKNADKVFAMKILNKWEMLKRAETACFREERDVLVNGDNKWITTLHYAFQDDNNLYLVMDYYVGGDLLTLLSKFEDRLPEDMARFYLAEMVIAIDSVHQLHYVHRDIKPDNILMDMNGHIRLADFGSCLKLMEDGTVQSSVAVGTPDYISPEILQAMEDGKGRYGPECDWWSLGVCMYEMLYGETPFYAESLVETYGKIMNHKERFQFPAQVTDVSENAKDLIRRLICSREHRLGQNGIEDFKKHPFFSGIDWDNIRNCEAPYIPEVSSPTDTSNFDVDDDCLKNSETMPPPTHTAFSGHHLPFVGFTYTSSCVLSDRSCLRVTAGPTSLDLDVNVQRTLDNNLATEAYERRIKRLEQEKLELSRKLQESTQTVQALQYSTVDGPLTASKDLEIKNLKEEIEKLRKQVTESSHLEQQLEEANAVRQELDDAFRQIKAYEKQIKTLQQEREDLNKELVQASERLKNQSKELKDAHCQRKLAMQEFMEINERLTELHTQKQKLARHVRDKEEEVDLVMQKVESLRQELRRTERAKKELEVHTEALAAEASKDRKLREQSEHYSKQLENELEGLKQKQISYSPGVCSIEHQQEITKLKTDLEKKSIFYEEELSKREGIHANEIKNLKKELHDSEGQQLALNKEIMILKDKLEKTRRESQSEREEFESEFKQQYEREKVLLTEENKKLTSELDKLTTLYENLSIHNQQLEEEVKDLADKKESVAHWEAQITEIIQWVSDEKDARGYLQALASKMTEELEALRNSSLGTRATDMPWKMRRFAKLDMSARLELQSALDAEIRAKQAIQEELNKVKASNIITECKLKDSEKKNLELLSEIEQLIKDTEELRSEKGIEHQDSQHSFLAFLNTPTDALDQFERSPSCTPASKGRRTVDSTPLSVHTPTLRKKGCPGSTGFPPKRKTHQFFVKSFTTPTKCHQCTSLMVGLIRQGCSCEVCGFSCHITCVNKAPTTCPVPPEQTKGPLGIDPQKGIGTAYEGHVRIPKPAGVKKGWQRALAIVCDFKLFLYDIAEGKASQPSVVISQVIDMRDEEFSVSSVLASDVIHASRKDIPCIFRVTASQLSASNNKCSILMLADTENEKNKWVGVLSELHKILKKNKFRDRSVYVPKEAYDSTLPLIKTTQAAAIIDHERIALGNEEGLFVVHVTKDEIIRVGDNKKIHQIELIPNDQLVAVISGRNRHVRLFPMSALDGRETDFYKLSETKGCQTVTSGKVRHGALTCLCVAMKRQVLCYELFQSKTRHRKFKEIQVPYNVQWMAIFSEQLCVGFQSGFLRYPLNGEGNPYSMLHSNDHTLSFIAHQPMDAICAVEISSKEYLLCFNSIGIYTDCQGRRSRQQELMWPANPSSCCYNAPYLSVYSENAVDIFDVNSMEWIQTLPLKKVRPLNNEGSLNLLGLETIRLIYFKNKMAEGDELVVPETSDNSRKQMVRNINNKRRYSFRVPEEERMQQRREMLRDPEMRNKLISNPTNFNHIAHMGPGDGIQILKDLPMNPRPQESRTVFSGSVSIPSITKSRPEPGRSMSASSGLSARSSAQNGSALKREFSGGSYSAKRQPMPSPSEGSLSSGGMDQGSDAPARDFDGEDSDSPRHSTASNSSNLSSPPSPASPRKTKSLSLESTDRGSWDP

Row | Compound | inhibition [1] | inhibition [2] | inhibition [3] | inhibition [4] | inhibition [5] | inhibition [6] | inhibition [7] | inhibition [8] | inhibition [9] | inhibition [10] | inhibition [11] | inhibition [12] | inhibition [13] | inhibition [14] | inhibition [15] | inhibition [16] | inhibition [17] | inhibition [18] | inhibition [19] | inhibition [20]
1 | CN(C)c1cc2c(Nc3ccc4c(cnn4Cc4ccccc4)c3)ncnc2cn1 | -0.16% | 0.83% | 1.04% | 1.67% | 3.83% | 6.2% | 2.42% | 6.24% | 2.01% | 3.88% | 2.47% | 1.45% | 1.92% | -0.01% | 0.82% | 0.49% | 1.62% | -1.26% | 1.17% | 0.1%
2 | COc1cc2ncn(-c3cc(OCc4ccccc4S(C)(=O)=O)c(C#N)s3)c2cc1OC | 1.12% | 5.41% | 1.99% | 4.7% | 8.16% | 11% | 3.93% | 10% | 3.14% | 5.33% | 5.59% | 2.29% | 3.77% | 1.33% | 2.72% | 2.71% | 5.16% | 0.91% | -1.63% | 1.77%
3 | COc1ccc(-c2nn3ncccc3c2-c2ccnc(Nc3cccc(C(F)(F)F)c3)n2)cc1 | -3.04% | 1.22% | 0.66% | -0.13% | 1.92% | -0.09% | 2.61% | 1.73% | 1.77% | 0.85% | -0.15% | 2.04% | 2.61% | 0.27% | 1.31% | 1.46% | 2.39% | 0.87% | 0.72% | 2.97%
4 | COc1cccc(-n2nc(C)c3c(N/N=C(\C)c4ccncc4)ncnc32)c1 | 1.87% | -2.42% | 0.02% | -0.47% | 0.18% | -0.52% | 0.44% | 0.3% | 0.29% | -0.38% | 2.62% | 0.69% | -0.34% | -0.84% | -1.11% | 0.03% | -2.45% | -0.66% | -5.32% | 1.51%
5 | CN(C)CCCn1c(-c2nonc2N)nc2cnccc21 | 1.89% | 16.4% | 4.34% | 22.6% | 8.29% | 28.7% | 3.18% | 13.9% | 2.39% | 13.2% | 1.51% | 2.1% | 3.18% | 0.8% | 3.62% | 1.86% | 14.5% | 6.38% | 10% | 4.42%
6 | COc1ccc2ncnc(Nc3ccc(OCc4ccccc4)cc3)c2c1 | 0.54% | 2.68% | 0.54% | 0.8% | 1.25% | 0.63% | -3.48% | 1.47% | 1.08% | 0.96% | 1.04% | 2.11% | 1.43% | -0.06% | 1.22% | 0.57% | 2.16% | -0.44% | -0.65% | 0.01%
7 | Cc1ccc(NC(=O)CC2CC2)cc1-c1ccc(C(=O)NCC2CC2)cc1 | -0.72% | 2.73% | -0.56% | 0.45% | 8.94% | 8.13% | 2.17% | 2.4% | 1.73% | 2.46% | 1.84% | 1.31% | 0.41% | 0.78% | 1.96% | -0.34% | 2.08% | 3.52% | 4.84% | 2.09%
8 | CCS(=O)(=O)c1ccc(OC)c(Nc2ncc(-c3cccc(OC)c3)o2)c1 | -0.07% | -0.94% | -0.48% | 0.59% | 3.23% | 7.32% | -0.21% | 3.76% | 0.98% | 1.18% | 1.14% | 1.07% | 1.26% | 1.39% | 5.21% | 0.07% | -1.05% | -0.85% | 1.66% | 2.11%
9 | COc1cc(/C=N/Nc2ncnc3c2cnn3C(C)C)ccc1O | 0% | 0.03% | 0.84% | 0.35% | 2.8% | 3.54% | 2.2% | 1.83% | 1.17% | 2.21% | 5.59% | 1.05% | 3.87% | 0.6% | 2.74% | 0.72% | 3.01% | 0.82% | 3.21% | -1.82%
10 | Cc1ccc(C(=O)NC2CC2)cc1-c1ccc2[nH]ncc2c1 | 1.33% | 0.57% | 0.35% | 5.75% | -4.06% | -3.97% | -1.94% | -1.58% | -1.62% | -3.02% | -3.15% | -2.46% | 0.47% | -0.47% | 0.07% | -0.41% | -0.31% | -4.21% | -3.72% | -0.11%
11 | C[C@@H](Oc1cc(-n2cnc3ccc(OCC4CCN(C)CC4)cc32)sc1C(N)=O)c1ccccc1C(F)(F)F | 0.6% | 5.18% | 0.07% | 0.75% | -2.08% | -0.6% | 0% | 2.52% | 0.24% | 5.55% | 0.45% | -0.41% | 1.15% | 0.1% | 9.63% | 0.2% | 5.91% | -5.73% | 5.16% | 3.29%
12 | CC(C)c1ccc2c(c1)NC(=O)/C2=N/Nc1ccc(S(N)(=O)=O)cc1 | 2.04% | -2.97% | -0.17% | -1.37% | -0.47% | -2.62% | 0.04% | -1.31% | -0.81% | -1.36% | 0.82% | 1.46% | 0.47% | -0.57% | 0.11% | -0.04% | -5.38% | 2.07% | -1.13% | -0.1%
13 | CCS(=O)(=O)c1ccc(OC)c(Nc2nccc(N(C)c3ccc4c(C)n[nH]c4c3)n2)c1 | -4.24% | -2.48% | 0.97% | 0.83% | 4.1% | 1.28% | 2.02% | 0.35% | 0.02% | 1.3% | -0.7% | 2.41% | 0.84% | 0.55% | 1.48% | 0.4% | -2.93% | 3.8% | 6.38% | 0.63%
